From PubChem BioAssay
Sm TGR inh = blocks Schistosoma mansoni thioredoxin glutathione reductase; Q962Y6; purified TGR, DTNB reduction, TNB absorbance 405 nm; Potency, µM (doses to about 114 µM), inactives show at the highest dose activity change, negative = inhibition, actives largely listed as inhibitors; 3% of 360,000 active; AID 485364; active means well fitted inhibition curve with a large enough effect; inconclusive means small, poorly fitted or top-dose-only effect; inactive means no such curve, though single readings can be large or run the other way; further: potency means the concentration at half of the fitted maximal effect; on the % scale 0 is the no-effect control and ±100 the full control effect; nearly all actives have a fitted effect of over 60% in size
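TGR 20 nM + NADPH 100 uM (dispensed conc.), cpd preinc 15 min RT; start with NADPH (500 uM addition) then DTNB (15 mM addition). Kinetic TNB absorbance, 405 nm filter. Four-parameter Hill fit across titration.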
Shiga toxin inh = inhibitors of Shiga toxin in Vero cells; inhibition, % at 38.7 µM; 9.2% of 290,000 active; Vero cells, Shiga toxin protein synthesis inhibition reporter; in the data active means inhibition mostly above about 28%, no sharp cut-off; inactive means mostly below about 43%; further: 0% is about no effect
FMDV antiviral = antivirals against foot and mouth disease virus; FMDV antiviral cell-based qHTS; AID 1159524; 1.2% of 410,000 active; Potency, µM (series often up to 57.9 µM), for the others: at the top dose activity change, negative = inhibition, most hits filed as inhibitors; calls by dose curve; tested in HEK293T cells; further: read-out not given here; potency means the concentration at half of the fitted maximal effect; on the % scale 0 is the no-effect control and ±100 the full control effect; nearly all actives have a fitted effect of over 45% in size
Cycloheximide cs = counter-screen for Shiga toxin inhibitors: cycloheximide protein synthesis inhibition. cell reporter, cycloheximide protein synthesis inhibition counterscreen. max response, %. 12% of 300,000 active; in the data active means max response mostly above about 13%, no sharp cut-off; inactive means mostly below about 14%; further: read at 38.3 µM for the half of the compounds with a filed dose; 0% is about no effect
The depositor's hits bear a star; ? = inconclusive; . = no result shown. Sampled rows, rich in hits. Any-hit rate of the full collection: about 12%.

SMILES | Sm TGR inh | Shiga toxin inh | FMDV antiviral | Cycloheximide cs
CC(C)(C)c1ccc(C(=O)N/C(=C\c2ccco2)C(=O)Nc2ccccc2C(=O)O)cc1 | 40µM* | 60* | -24% | 31*
O=C(Nc1cccc(C(=O)Nc2cccc(Br)c2)c1)c1ccccc1 | 12% | 20 | 0% | 12
COc1cc2c(cc1NC(=O)c1cccc([N+](=O)[O-])c1)oc1ccccc12 | 4% | -3 | 13µM* | -3
C/C(=N\NC(=O)c1cccc(N/N=C(\C)c2ccco2)c1)c1ccco1 | -28% | 90* | 8% | 29*
COc1cc(C(=O)Nc2ccc3c(c2)ncn3C(C)(C)C)cc(OC)c1OC | 4% | -3 | 11% | -1
CN(c1ccccc1)S(=O)(=O)c1ccc(NC(=O)c2cc(=O)c3ccccc3o2)cc1 | 4% | . | ? | .
CCOc1ccc(N2CC(C(=O)Nc3ccc4c(c3)OCO4)CC2=O)cc1 (stereo not given) | 6% | -4 | 29% | -4
O=C(O)c1cccnc1SC1CC(=O)N(c2cccc3ccccc23)C1=O (stereo not given) | ? | 20 | . | 1
Cc1cccc(/C=N/NC(=O)c2ccc3c(c2)OCCO3)c1O | 1% | 55* | . | 14
CN(Cc1ccccc1Cl)C(=O)c1cc2ccccc2o1 | 4% | 39* | 37% | 31*
COc1ccccc1C(=O)NCCn1cc(SCC(=O)Nc2cc(C)on2)c2ccccc21 | -4% | 5 | -21% | 5
COc1ccc(CCNC(=O)c2cc(-c3ccco3)on2)cc1OC | -1% | 65 | 12% | 26
COc1cc(SC)ccc1C(=O)NCCOc1ccc(F)cc1 | -1% | 74* | 14% | 45*
COc1ccc(NC(=S)NC(C)Cc2cccs2)cc1 (stereo not given) | -3% | 68* | 78% | 29*
O=C(O)c1ccc(/C=C2/SC(=S)N(Cc3ccccc3)C2=O)cc1 | 0% | -11 | 5% | -2
N#C/C(=C\c1ccco1)C(=O)NCC1CCCO1 (stereo not given) | -23% | 50* | 21% | 17*
Oc1ccccc1C=Nc1ccccc1-c1nc2ccccc2[nH]1 | 0% | 75* | -36% | 38*
O=C(NCc1ccccn1)C(=O)N/N=C/c1ccc2c(c1)OCO2 | 5% | 50* | 56% | 16
O=C(Nc1cc(Cl)cc(Cl)c1)c1cc(S(=O)(=O)NC2CCCC2)ccc1F | 3% | . | -11% | .
O=C(Nc1nc(-c2ccccn2)cs1)c1ccc([N+](=O)[O-])o1 | 10µM* | 10 | 2% | 16
O=C(NC(=S)Nc1cccc(NC(=S)NC(=O)c2ccccc2)c1)c1ccccc1 | . | . | 16% | .
Cc1nn(Cc2ccccc2)c(Cl)c1C(=O)NCCc1ccccc1 | -3% | 60* | 22% | 56*
CCOC(=O)c1sc(=NC(=O)COc2ccccc2)n(C)c1C | -5% | 26 | 52% | 23
O=C(Nc1ccc(Cl)c(-c2nc3ccccc3[nH]2)c1)c1ccc2c(c1)OCO2 | -10% | -40 | 11% | 20*
O=C(Nc1ccc(F)cc1F)c1ccc2c(O)c(S(=O)(=O)c3ccc(Cl)cc3)c(=O)[nH]c2c1 | -7% | . | -9% | .
SMILES | Sm TGR inh | Shiga toxin inh | FMDV antiviral | Cycloheximide cs
O=S(=O)(c1ccc(Cl)c(C(F)(F)F)c1)N1CCN(CC(O)COCC2CCCO2)CC1 (stereo not given) | -5% | -9 | -6% | 32*
O=C(NC(=S)Nc1ccc(N2CCOCC2)cc1)c1cccc([N+](=O)[O-])c1 | 40µM* | -3 | -24% | -1
CCOC(=O)C1C(=O)C=C(c2cccc(NS(C)(=O)=O)c2)CC1c1ccco1 (stereo not given) | 32µM* | 39 | -18% | 12
O=C(NCC1CCCN(C(=O)CN2CCCCC2)C1)c1ccccc1Cl (stereo not given) | -6% | 31 | 28% | 26*
COc1ccc(-c2cc3c(=O)n(CC(=O)NCCCN4CCN(Cc5ccccc5)CC4)ncn3n2)cc1 | 9% | 31 | -29% | 28*
Cc1csc2ncc(C(=O)NCCc3ccccc3)c(=O)n12 | -2% | 48* | 3% | 45*
Cc1ccc(-c2cc(C(=O)N(C)CC(=O)Nc3ccccc3Br)c3ccccc3n2)o1 | 16µM* | . | 2% | .
Cc1ccc(NC(=O)C(=O)NCC(c2cccnc2)N2CCc3ccccc3C2)cc1 (stereo not given) | 3% | . | ? | .
Cc1ccc(-n2c(C)cc(C=C(C#N)C#N)c2C)cc1 | -36% | 33 | 0% | 15
O=S(=O)(c1ccc(Cl)cc1)c1ccccn1 | -8% | -3 | . | -7
CCCc1nc([N+](=O)[O-])c(S(=O)(=O)c2ccccc2)n1CC(C)C | 0.89µM* | -5 | ? | -3
O=C(NC1CCN(Cc2ccccc2)CC1)c1ccc(S(=O)(=O)NCc2ccco2)cc1 | 8% | -2 | -29% | -2
COc1ccccc1NC(=O)c1c(Nc2ccccc2C)sc(C(=O)Nc2cccc(Cl)c2)c1N | 4% | 9 | 7.9µM* | -1
O=C(N/N=C/c1ccco1)c1[nH]ncc1Br | -14% | 120* | . | 43*
Cc1ccc(S(=O)(=O)c2cn(CC(=O)Nc3ccc4c(c3)OCO4)c3ccccc3c2=O)cc1C | -15% | . | 20% | .
Cc1cccc(NC(c2ccccc2C)c2ccc3ccc(C)nc3c2O)n1 (stereo not given) | 3.5µM* | . | ? | .
O=C(Nc1ccc(Cl)cn1)c1ccc2c(Cl)c3c(nc2c1)CCC3 | 15% | 64* | -4% | 35*
COc1ccc(-c2nnc3n2N=C(c2ccc(OC)cc2OC)CS3)cc1 | . | -10 | . | 7
COc1cccc(C2=CC(c3ccccc3)n3nnnc3N2)c1 (stereo not given) | -3% | 3 | . | 1
NS(=O)(=O)c1ccc(NC(=S)NCc2ccco2)cc1 | -22% | 14 | -4% | -1
CN(C)c1ccc(C(=O)NCC2CCCO2)cc1 (stereo not given) | -4% | 64* | 33% | 43*
O=C(c1cccc([N+](=O)[O-])c1)N1CCN(c2ccccn2)CC1 | 0% | -8 | -10% | 0
O=C(NC(=S)Nc1ccc(Cc2ccncc2)cc1)c1ccccc1 | -33% | 34 | 0% | 37*
Cc1ccc(OCC(=O)OCc2cc(=O)n3nc(C4CCCCC4)sc3n2)cc1C | -6% | . | -3% | .
O=C(CSc1oc(-c2ccc(F)cc2)nc1S(=O)(=O)c1ccc(Cl)cc1)c1ccccc1 | -9% | . | 11% | .
SMILES | Sm TGR inh | Shiga toxin inh | FMDV antiviral | Cycloheximide cs
Nn1c(SCc2ccc(F)cc2)nnc1-c1cccnc1 | 8% | 19 | 30% | 7
C(=C\c1nnc2c3ccccc3ncn12)/c1ccccc1 | -5% | 61* | -5% | 51*
COc1ccc(-c2nnc(OC)c3ccccc23)cc1 | -2% | -6 | -8% | -3
COc1ccc(-c2nc(SCC(=O)Nc3cc(C)on3)n[nH]2)cc1 | -6% | 29 | -6% | 3
CCOC(=O)c1sc2ccccc2c1S(=O)(=O)N1CCN(c2cccc(C)c2C)CC1 | 5% | . | 0% | .
COc1cccc(C2CC(=O)Nc3c2c(=O)[nH]c2ncnn32)c1OC (stereo not given) | -1% | . | -7% | .
CC(C)N1CCC(NC(=O)Nc2ccc3c(c2)OCO3)CC1 | 3% | 28 | 29% | 29*
COc1ccc(NS(=O)(=O)NC(=O)c2cn(C)c3ccccc23)cc1 | -13% | 11 | -1% | 9
Cc1onc(-c2c(F)cccc2Cl)c1C(=O)Nc1cccc(S(=O)(=O)NCc2ccco2)c1 | 28µM* | 59* | 8% | 38*
COc1cccc(Cn2c(CNC(=O)C(C)C)nc3cccnc32)c1 | 5% | . | -14% | .
CCc1cccc(CC)c1NC(=O)c1ccccc1 | 10% | -7 | -7% | -2
COC(=O)c1sc(-c2ccc(C(C)(C)C)cc2)cc1NC(=O)COCC(=O)O | -13% | 44* | 3% | 20*
O=C(CN1C(=O)CCc2cc(S(=O)(=O)N3CCOCC3)ccc21)NCc1ccccc1 | -2% | . | -2% | .
